According to ChEMBL document CHEMBL4513216, “Probing the Open Global Health Chemical Diversity Library for Multistage-Active Starting Points for Next-Generation Antimalarials” (ACS Infect Dis, 2020):
Among all 65,000 compounds or so, about 2,100 (3.2%) showed an effect of 50% or more. The median lay at about -52%. Many of the other results were omitted from the sample, so strong results are more common in it than they were.

What follows are molecules tested on Plasmodium falciparum (assay: Screen against P. falciparum Asexual Blood Stage (ABS), at 5uM). Details: tested at 5 uM.
Format: functional, Dd2

SMILES | INHIBITION
COC[C@]12COC[C@H]1CN(Cc1cccnc1OC)C2 | -130%
CN(C)c1nc(N)nc(CN2CCC(c3ccccc3)CC2)n1 | 80.4%
COc1cc(CNC(C)Cn2cccn2)cc2c1OCO2 (stereo not drawn) | -32.2%
c1ccc(O[C@@H]2CN(Cc3nccs3)[C@@H]3CCCO[C@@H]32)nc1 | -4.8%
CCN(C)C[C@@H]1CN(Cc2cccc(Cl)c2)C[C@@H]1CO | 83.6%
c1ccc(CN2CCCC3(CCN(Cc4cccs4)C3)C2)nc1 (stereo not drawn) | 73.8%
CCc1[nH]c2c(CNc3nccc(N)n3)cc(C)cc2c1C | 90.9%
COc1ccc(CNC(C)Cn2cccn2)c(OC)c1OC (stereo not drawn) | -37.6%
Cc1n[nH]c2c1C(c1ccc3c(c1)OCCO3)SCC(=O)N2 (stereo not drawn) | 8.75%
NC(=O)CN1CCCN(C(=O)Cc2ccc(Br)cc2)CC1 | -114%
COCCN1CCC12CCN(c1ncccn1)C2 (stereo not drawn) | -86.1%
Cc1cc(C)cc(OCC(=O)N2CCCN(CC(N)=O)CC2)c1 | -21.7%
O=C1CO[C@H]2CN(Cc3ccccc3Br)C[C@@H]2N1 | 7.05%
Clc1cc(N2CCN3CCCCC3C2)nc2[nH]ccc12 (stereo not drawn) | 42.6%
N#Cc1ccc(CNCC2(c3ccccc3)CCOCC2)cc1 | 83%
O=S(=O)(C1CC1)N1CCC2(CCCN(Cc3ccccn3)C2)C1 (stereo not drawn) | 12.2%
CCc1cc(CNCc2ccccc2N(C)C2CCN(C)CC2)on1 | 74.5%
CC(C)Nc1cc(-c2c[nH]nc2C2CCN(C(=O)C3CC3)C2)ccn1 (stereo not drawn) | 80.9%
FC(F)(F)c1cc(-c2cccs2)nc(N2CCN3CCCC3C2)n1 (stereo not drawn) | -47.6%
c1cncc(OC[C@]23COC[C@H]2CN(Cc2ccsc2)C3)c1 | 20.3%
Cn1cc(CNC2CC3(CCN(CC4CC4)CC3)c3ccccc32)cn1 (stereo not drawn) | 87.6%
NCC1CCN(C2CCN(c3ccc(-c4ccco4)cc3)CC2)C1 (stereo not drawn) | 91%
Cn1ncc2c(NC3CN4CCC3CC4)nc(-c3ccncc3)nc21 (stereo not drawn) | 0.572%

SMILES | INHIBITION
N#Cc1cccnc1NCCNC(=O)N1CCN2CCCCC2C1 (stereo not drawn) | -90.5%
Cc1cccc(CN2C[C@@H]3CC[C@H]2CN(Cc2[nH]cnc2C)C3)n1 | 50.9%
COCCN1CCC2(CC1)CC(NCc1ccc(C)s1)c1ccccc12 (stereo not drawn) | 77.2%
O=C(CSc1ccccn1)N1CCN(CCO)[C@@H]2CS(=O)(=O)C[C@@H]21 | -35.4%
N#Cc1ccc(OC[C@]23COC[C@H]2CN(Cc2nccs2)C3)nc1 | -22.3%
Cc1nc(-c2cc(Cl)cc3c2OC(CN)C3)c[nH]1 (stereo not drawn) | 94.4%
CCS(=O)(=O)N1CCN(CCOC)c2ncccc2C1 | -58.7%
Cc1nc(C2(NCC(=O)NC(=O)Nc3ccccc3)CCCCC2)no1 | -126%
CN1CCC(C2CCN(Cc3cccc(-n4cccn4)c3)CC2)C1 (stereo not drawn) | 85.7%
c1cnc(N2CCC3(CN(CC4CCOC4)C3)C2)nc1 (stereo not drawn) | -15.6%
Cc1nc(C)c(CC(=O)N2CCCN(CC3CC3)C(C(C)C)C2)c(=O)[nH]1 (stereo not drawn) | -23.8%
c1cncc(CN2CCO[C@H]3[C@H](OCCN4CCCC4)CC[C@@H]32)c1 | -68.3%
CNCc1cn(C[C@H]2C[C@@H]3CCN2C[C@@H]3C(=O)NC2CCCCC2)nn1 | -152%
c1cnc(N2CCCC3(CCN(CC4CC4)C3)C2)nc1 (stereo not drawn) | 61.1%
CNC(=O)CCN(C)CC1(c2ccc(Br)cc2)CC1 | 87.3%
FC(F)CN1CCOC(Cn2cccn2)C1 (stereo not drawn) | -69.4%
CC(C)c1nc(CNCC2CCCN2c2cccnn2)cs1 (stereo not drawn) | 71.1%
CC(C)c1n[nH]c(C(=O)Nc2ccccn2)c1Br | 84.6%
Cc1noc(C)c1CN1CC[C@H]2C[C@@H](c3ccncn3)O[C@@H]2C1 | -98.1%
O=C(Cc1cccs1)N1C[C@@H]2OCCN(CC3CCCC3)[C@@H]2C1 | -96.4%
Cc1ccc(CN2CCO[C@H]3[C@H](OCc4cccnc4)CC[C@@H]32)o1 | -70.3%
CN(C)C[C@]12COC[C@H]1CN(Cc1ccc3ccccc3n1)C2 | 27.2%
Fc1cnc(N2CCO[C@H]3CN(CC4CCOC4)C[C@H]32)nc1 (stereo partly drawn) | -57.2%

SMILES | INHIBITION
Cc1cc(F)ccc1CN1CCC(O)(CN2CCCCC2)C1 (stereo not drawn) | 78.8%
CCOc1cccc(C(C)NCc2ccc(OC)c(OC)c2OC)c1 (stereo not drawn) | 77.6%
Cc1c(C2SCC(=O)Nc3c2c(O)nn3C2CCCC2)cnn1C (stereo not drawn) | -70.4%
COc1cc(OC)c(C2SCC(=O)Nc3n[nH]cc32)cc1OC (stereo not drawn) | -189%
O=C(C1CCOCC1)N1C[C@@H]2CC[C@H]1CN(Cc1ccncc1)C2 | -111%
CNS(=O)(=O)c1cccc(C(C)NCc2ccccc2OC)c1 (stereo not drawn) | 86.6%
COc1cccc(CNCc2cccc(Cl)c2)c1O | 85.2%
Cc1noc(C)c1CN1CCOCC12CCN(c1nccs1)CC2 | -91.6%
COc1ccc(-n2cccn2)c(CN2CCOCC(CN(C)C)C2)c1 (stereo not drawn) | 78.4%
CC(C)NC(=O)CN1CCSC2(CCCCC2)C1 | -66.6%
CSc1ncc(CN2C[C@@H]3CC[C@H]2CN(C2CCOCC2)C3)cn1 | -18.2%
Cc1cccc(CN2C[C@H](OCc3csc(C)n3)[C@H]3COC[C@H]32)n1 | -75.9%
Cc1n[nH]c2c1C(c1ccc(F)cc1)SCC(=O)N2 (stereo not drawn) | -4.37%
Cc1nc(CN2CCCC(CCc3ccccc3C(F)(F)F)C2)no1 (stereo not drawn) | 45.9%
CC(C)NC(=O)c1ccc2c(c1)C1(CCN(C)CC1)C(=O)N2 | -37.9%
CC(CNS(=O)(=O)c1cccc(Cl)c1)N1CCN(C)CC1 (stereo not drawn) | 78%
COc1cccc(CNC(C)c2ccc(-n3ccnc3)cc2)c1O (stereo not drawn) | 79.5%
CC(O)CN1CCC(CNCc2cccc(OC(F)(F)F)c2)CC1 (stereo not drawn) | 80.1%
O=C(Nc1nccs1)C1CCCN1Cc1ccccn1 (stereo not drawn) | 93.7%
Cc1cnn(CC(C)NCc2cc(C#N)ccc2F)c1 (stereo not drawn) | -49.9%
O=C(Nc1cccc(F)c1)N1CCC(CO)(Nc2ccccc2)CC1 | -35.15%
Cc1ccc2nc(CN(C)Cc3n[nH]c4c3CCCCC4)[nH]c2c1C | 85.8%
